Source: the supplement of paper PMC8728848
Only a selection was taken, and the strongest signals are over-represented in it overall.

Experiments:
Experiment in all cases: glycan array binding signal (z-score within array); higher = stronger binding
Details in all cases: glycan notation: IUPAC condensed, linker removed
[1] = target: GalNAc(a1-3)GalNAc(a1-3)Gal(a1-4)Gal(b1-4)GlcNAc
How it was run: (§1)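 From the Consortium for Functional Glycomics database, 3228 arrays were curated, keeping only those whose protein sequence was available. Binding is given as a within-array Z-score averaged across arrays sharing a protein sequence and across linkers. Negative Z-scores can be read as non-binding.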

[2] = target: GalNAc(b1-4)Gal(b1-4)Glc
How it was run: as §1

[3] = target: GalNAc(b1-4)GlcNAc
How it was run: as §1

[4] = target: GalNAc(b1-4)GlcNAc(b1-3)GalNAc(b1-4)GlcNAc
How it was run: as §1

[5] = target: GalNAc3S(b1-4)GlcNAc
How it was run: as §1

[6] = target: Glc(a1-3)Glc(a1-3)Man(a1-2)Man(a1-2)Man(a1-3)[Man(a1-3)[Man(a1-6)]Man(a1-6)]Man(b1-4)GlcNAc
How it was run: as §1

[7] = target: Glc(a1-4)Glc(a1-4)Glc(a1-4)Glc(a1-4)Glc(a1-4)Glc
How it was run: as §1

[8] = target: Glc(a1-6)Glc
How it was run: as §1

[9] = target: Glc(a1-6)Glc(a1-6)Glc(a1-6)Glc(a1-6)Glc
How it was run: as §1

[10] = target: Glc(a1-6)Glc(a1-6)Glc(a1-6)Glc(a1-6)Glc(a1-6)Glc(a1-6)Glc
How it was run: as §1

[11] = target: Glc(a1-6)Glc(a1-6)Glc(a1-6)Glc(a1-6)Glc(a1-6)Glc(a1-6)Glc(a1-6)Glc(a1-6)Glc(a1-6)Glc(a1-6)Glc(a1-6)Glc(a1-6)Glc
How it was run: as §1

[12] = target: Glc(b1-3)Glc(b1-3)Glc(b1-3)Glc(b1-3)Glc
How it was run: as §1

[13] = target: Glc(b1-3)Glc(b1-3)Glc(b1-3)Glc(b1-3)Glc(b1-3)Glc(b1-3)Glc
How it was run: as §1

[14] = target: Glc(b1-4)Glc
How it was run: as §1

[15] = target: Glc(b1-6)Glc(b1-6)Glc(b1-6)Glc(b1-6)Glc(b1-6)Glc(b1-6)Glc(b1-6)Glc(b1-6)Glc(b1-6)Glc(b1-6)Glc(b1-6)Glc
How it was run: as §1

[16] = target: GlcA(b1-3)Gal
How it was run: as §1

[17] = target: GlcA(b1-3)Gal(b1-4)GlcNAc(b1-3)Gal(b1-4)Glc
How it was run: as §1

[18] = target: GlcA(b1-3)GlcNAc(b1-4)GlcA(b1-3)GlcNAc
How it was run: as §1

[19] = target: GlcA3S(b1-3)Gal(b1-4)GlcNAc(b1-3)Gal(b1-4)Glc
How it was run: as §1

[20] = target: GlcNAc(a1-4)Gal(b1-3)[Fuc(a1-2)]Gal
How it was run: as §1

[21] = target: GlcNAc(a1-4)Gal(b1-4)GlcNAc
How it was run: as §1

[22] = target: GlcNAc(a1-4)Gal(b1-4)GlcNAc(b1-3)Gal(b1-4)[Fuc(a1-3)]GlcNAc(b1-3)Gal(b1-4)[Fuc(a1-3)]GlcNAc
How it was run: as §1

[23] = target: GlcNAc(b1-3)Gal(b1-4)Glc
How it was run: as §1

[24] = target: GlcNAc(b1-3)Gal(b1-4)GlcNAc(b1-2)Man(a1-3)[GlcNAc(b1-3)Gal(b1-4)GlcNAc(b1-2)Man(a1-6)]Man(b1-4)GlcNAc(b1-4)[Fuc(a1-6)]GlcNAc
How it was run: as §1

[25] = target: GlcNAc(b1-3)Gal(b1-4)GlcNAc(b1-3)Gal(b1-4)GlcNAc(b1-3)Gal(b1-4)GlcNAc(b1-3)Gal(b1-4)GlcNAc(b1-2)Man(a1-3)[GlcNAc(b1-3)Gal(b1-4)GlcNAc(b1-3)Gal(b1-4)GlcNAc(b1-3)Gal(b1-4)GlcNAc(b1-3)Gal(b1-4)GlcNAc(b1-2)Man(a1-6)]Man(b1-4)GlcNAc(b1-4)[Fuc(a1-6)]GlcNAc
How it was run: as §1

[26] = target: Kdn(a2-6)Gal
How it was run: as §1

[27] = target: Man(a1-2)Man
How it was run: as §1

[28] = target: Man(a1-2)Man(a1-6)[Man(a1-3)]Man(a1-6)[Man(a1-2)Man(a1-2)Man(a1-3)]Man
How it was run: as §1

[29] = target: Man(a1-3)[Man(a1-6)]Man(a1-6)[Man(a1-3)]Man(b1-4)GlcNAc(b1-4)GlcNAc
How it was run: as §1

[30] = target: Neu5Ac(a2-3)Gal(b1-3)GlcNAc(b1-4)Gal(b1-4)Glc
How it was run: as §1

[31] = target: Neu5Ac(a2-3)Gal(b1-3)GlcNAc6S
How it was run: as §1

[32] = target: Neu5Ac(a2-3)Gal(b1-4)[Fuc(a1-3)]GlcNAc(b1-3)GalNAc
How it was run: as §1

[33] = target: Neu5Ac(a2-3)Gal(b1-4)[Fuc(a1-3)]GlcNAc(b1-4)GalNAc(b1-3)Gal(b1-4)Glc
How it was run: as §1

[34] = target: Neu5Ac(a2-3)Gal(b1-4)[Fuc2Me(a1-3)]GlcNAc(b1-3)Gal
How it was run: as §1

[35] = target: Neu5Ac(a2-3)Gal6S(b1-4)[Fuc(a1-3)]GlcNAc
How it was run: as §1

[36] = target: Neu5Ac(a2-6)Gal(b1-3)GlcNAc(b1-3)[Fuc(a1-3)[Gal(b1-4)]GlcNAc(b1-6)]Gal(b1-4)Glc
How it was run: as §1

[37] = target: Neu5Ac(a2-6)Gal(b1-4)GlcNAc(b1-2)Man(a1-3)[Neu5Ac(a2-3)Gal(b1-4)GlcNAc(b1-2)Man(a1-6)]Man(b1-4)GlcNAc(b1-4)GlcNAc
How it was run: as §1

[38] = target: Neu5Ac(a2-6)Gal(b1-4)GlcNAc(b1-3)Gal(b1-4)GlcNAc(b1-3)GalNAc
How it was run: as §1

[39] = target: Neu5Ac(a2-6)Gal(b1-4)GlcNAc(b1-3)Gal(b1-4)[Fuc(a1-3)]GlcNAc(b1-3)Gal(b1-4)[Fuc(a1-3)]GlcNAc
How it was run: as §1

[40] = target: Neu5Ac(a2-8)Neu5Ac(a2-3)[Gal(b1-3)GalNAc(b1-4)]Gal(b1-4)Glc
How it was run: as §1

[41] = target: Neu5Ac(a2-8)Neu5Ac(a2-8)Neu5Ac(a2-3)[Gal(b1-3)GalNAc(b1-4)]Gal(b1-4)Glc
How it was run: as §1

[42] = target: Neu5Ac(b2-6)Gal(b1-4)GlcNAc
How it was run: as §1

[43] = target: Neu5Ac(b2-6)GalNAc
How it was run: as §1

[44] = target: Neu5Ac9Ac(a2-3)Gal(b1-3)GlcNAc
How it was run: as §1

[45] = target: Neu5Gc(a2-8)Neu5Ac(a2-3)Gal(b1-4)GlcNAc
How it was run: as §1

[46] = target: Xyl(b1-2)[Man(a1-3)][Man(a1-6)]Man(b1-4)GlcNAc(b1-4)[Fuc(a1-3)]GlcNAc
How it was run: as §1

B1: CLEC5A (Homo sapiens), Q9NY25 (protein)
chain: MNWHMIISGLIVVVLKVVGMTLFLLYFPQIFNKSNDGFTTTRSYGTVSQIFGSSSPSPNGFITTRSYGTVCPKDWEFYQARCFFLSTSESSWNESRDFCKGKGSTLAIVNTPEKLKFLQDITDAEKYFIGLIYHREEKRWRWINNSVFNGNVTNQNQNFNCATIGLTKTFDAASCDISYRRICEKNAK
[1]
  glycan array binding signal (z-score): -0.892
[2]
  glycan array binding signal (z-score): -0.144
[3]
  glycan array binding signal (z-score): -0.135
[4]
  glycan array binding signal (z-score): -0.136
[5]
  glycan array binding signal (z-score): -0.162
[6]
  glycan array binding signal (z-score): -0.32
[7]
  glycan array binding signal (z-score): 1.32
[8]
  glycan array binding signal (z-score): 1.7
[9]
  glycan array binding signal (z-score): -0.32
[10]
  glycan array binding signal (z-score): 1.51
[11]
  glycan array binding signal (z-score): 2.19
[12]
  glycan array binding signal (z-score): 6.52
[13]
  glycan array binding signal (z-score): 1.8
[14]
  glycan array binding signal (z-score): -0.371
[15]
  glycan array binding signal (z-score): 1.8
[16]
  glycan array binding signal (z-score): -0.34
[17]
  glycan array binding signal (z-score): -0.32
[18]
  glycan array binding signal (z-score): -0.32
[19]
  glycan array binding signal (z-score): -0.074
[20]
  glycan array binding signal (z-score): -0.32
[21]
  glycan array binding signal (z-score): -0.125
[22]
  glycan array binding signal (z-score): 1.74
[23]
  glycan array binding signal (z-score): 6.6
[24]
  glycan array binding signal (z-score): -0.014
[25]
  glycan array binding signal (z-score): 1.7
[26]
  glycan array binding signal (z-score): -0.32
[27]
  glycan array binding signal (z-score): 1.03
[28]
  glycan array binding signal (z-score): -0.249
[29]
  glycan array binding signal (z-score): 0.488
[30]
  glycan array binding signal (z-score): -0.012
[31]
  glycan array binding signal (z-score): 0.026
[32]
  glycan array binding signal (z-score): 1.67
[33]
  glycan array binding signal (z-score): -0.32
[34]
  glycan array binding signal (z-score): 0.548
[35]
  glycan array binding signal (z-score): 0.366
[36]
  glycan array binding signal (z-score): 0.258
[37]
  glycan array binding signal (z-score): -0.161
[38]
  glycan array binding signal (z-score): -0.189
[39]
  glycan array binding signal (z-score): -0.16
[40]
  glycan array binding signal (z-score): -0.133
[41]
  glycan array binding signal (z-score): -0.191
[42]
  glycan array binding signal (z-score): -0.302
[43]
  glycan array binding signal (z-score): -0.184
[44]
  glycan array binding signal (z-score): -0.191
[45]
  glycan array binding signal (z-score): -0.121
[46]
  glycan array binding signal (z-score): -0.32
